The values below come from the supplement of paper PMC3545927.

This assay deals with furin, P09958. In words: furin cleavage Z-score vs untreated control; higher = more cleavage, active = 3.5 or more, inactive = 1 or less, 8 variable residues between constant flanks. Summed up:
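Purified furin digested bead-held 8-mer peptide–cDNA fusions at 1:10 enzyme:substrate in 0.01 ml of 50 mM HEPES pH 7.5 with CaCl2 and NaCl for 7.5, 15 or 30 min. The cleavage Z-score compares sequencing counts of released DNA with furin-free reactions on a log scale, with lowess adjustment and median absolute deviation scaling.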

The list shows a part of the results. The hit rate among all sequences tested is not known here.

Chain of furin, P09958 (P09958 whole entry, the tested form may be a part): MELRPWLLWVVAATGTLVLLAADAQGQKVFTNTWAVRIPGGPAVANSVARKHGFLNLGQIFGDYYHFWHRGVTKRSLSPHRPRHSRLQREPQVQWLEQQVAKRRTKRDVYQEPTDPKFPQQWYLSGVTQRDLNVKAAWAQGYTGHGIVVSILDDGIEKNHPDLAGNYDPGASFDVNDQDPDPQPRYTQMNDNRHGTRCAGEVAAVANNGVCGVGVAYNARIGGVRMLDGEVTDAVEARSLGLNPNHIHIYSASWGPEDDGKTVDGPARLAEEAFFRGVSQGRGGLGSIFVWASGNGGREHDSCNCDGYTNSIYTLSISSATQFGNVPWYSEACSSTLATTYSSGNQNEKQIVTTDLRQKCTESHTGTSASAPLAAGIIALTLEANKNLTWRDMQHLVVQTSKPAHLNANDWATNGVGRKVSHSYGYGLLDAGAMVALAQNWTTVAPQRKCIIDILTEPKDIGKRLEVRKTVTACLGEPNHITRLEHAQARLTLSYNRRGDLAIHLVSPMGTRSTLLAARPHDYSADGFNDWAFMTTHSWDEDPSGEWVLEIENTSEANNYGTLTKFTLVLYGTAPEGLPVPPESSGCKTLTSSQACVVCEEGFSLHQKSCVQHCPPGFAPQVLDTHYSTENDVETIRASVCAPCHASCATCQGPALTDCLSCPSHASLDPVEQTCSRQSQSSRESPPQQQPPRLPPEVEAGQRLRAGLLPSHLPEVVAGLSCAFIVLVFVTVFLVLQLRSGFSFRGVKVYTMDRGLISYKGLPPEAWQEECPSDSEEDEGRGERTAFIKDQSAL

Turning to CATGDFDSVIAGNASASA [HC883], the “furin cleavage Z-score” value is -0.133 (inactive) (7.5 min), -1.34 (inactive) (15 min) and -0.511 (inactive) (30 min).
In the case of CAGSFRSLRSAGNASASA [FS-433], the “furin cleavage Z-score” value reads like this: (7.5 min) -0.832 (inactive); (15 min) -0.397 (inactive); (30 min) -0.333 (inactive).
As for CAGSFRGKRSAGNASASA [FS-1206], the “furin cleavage Z-score” value (7.5 min) was 11.1 (active), the “furin cleavage Z-score” value (15 min) is 11.4 (active) and the “furin cleavage Z-score” value (30 min) is 8.01 (active).
For the sequence CAKRRLQKRSAGNASASA [FS-1638], the “furin cleavage Z-score” value was 11.7 (active) (7.5 min), 9.73 (active) (15 min) and 9.24 (active) (30 min).
On to CANRGIGKRSAGNASASA [FS-65], for which the “furin cleavage Z-score” value runs as follows: (7.5 min) 7.18 (active); (15 min) 8.2 (active); (30 min) 7.79 (active).
Taken in the same sequence, the figures for CANLMRPKRSAGNASASA [FS-137] were 11.8 (active), 11.3 (active) and 8.61 (active).
Taken in the same sequence, the figures for CACQRGYKGVAGNASASA [HC1166] were -1.45 (inactive), -3.75 (inactive) and -2.51 (inactive).
On the same counts, the results for CAEWEVPCHRAGNASASA [HC2448] are 1.07, 2.14 and 0.904 (inactive).
For the sequence CAIGSVGLGKAGNASASA [HC1080], the “furin cleavage Z-score” value (7.5 min) is 1.13, the “furin cleavage Z-score” value (15 min) is 0.942 (inactive) and the “furin cleavage Z-score” value (30 min) was -0.856 (inactive).
For the sequence CAETPCSGSWAGNASASA [HC1832], the “furin cleavage Z-score” value reads like this: (7.5 min) -0.56 (inactive); (15 min) -0.454 (inactive); (30 min) -0.69 (inactive).
Take CAGINAVAYYAGNASASA [HC866]: the “furin cleavage Z-score” value was -0.468 (inactive) (7.5 min), -1.09 (inactive) (15 min) and -1.09 (inactive) (30 min).
In the case of CARSRKEVELAGNASASA [FS-2089], the “furin cleavage Z-score” value is 0.0687 (inactive) (7.5 min), 0.38 (inactive) (15 min) and -1.75 (inactive) (30 min).
Regarding CADELRGKRSAGNASASA [FS-754], the “furin cleavage Z-score” value was -0.105 (inactive) (7.5 min), 0.269 (inactive) (15 min) and -1.01 (inactive) (30 min).
On the same counts, the results for CARKRAQKRSAGNASASA [FS-1064] are 8.12 (active), 9.12 (active) and 7.74 (active).
For the sequence CALKPRPKRSAGNASASA [FS-609], the “furin cleavage Z-score” value (7.5 min) is 10.8 (active), the “furin cleavage Z-score” value (15 min) is 12.3 (active) and the “furin cleavage Z-score” value (30 min) was 9.88 (active).
Taken in the same sequence, the figures for CALKRRGKRSAGNASASA [FS-350] were 12.2 (active), 12.5 (active) and 8.44 (active).
Taken in the same sequence, the figures for CALRKYPKRSAGNASASA [FS-358] were 0.0194 (inactive), 0.839 (inactive) and 1.49.
Taken in the same sequence, the figures for CACGGRGKRSAGNASASA [FS-14] were 8.41 (active), 9.33 (active) and 7.54 (active).
In the case of CAEVPCHRDSAGNASASA [HC2391], the “furin cleavage Z-score” value was 0.533 (inactive) (7.5 min), 1.52 (15 min) and 1.63 (30 min).
On the same counts, the results for CAFVSLLAPGAGNASASA [HC360] are -0.325 (inactive), -1.4 (inactive) and -1.08 (inactive).
CAEVPCHDPSAGNASASA [HC2371]: the “furin cleavage Z-score” value reads like this: (7.5 min) 0.427 (inactive); (15 min) 1.64; (30 min) 0.537 (inactive).
Turning to CAEVPCHRYSAGNASASA [HC2389], the “furin cleavage Z-score” value runs as follows: (7.5 min) 0.533 (inactive); (15 min) 1.28; (30 min) 1.5.
Take CADLMEECSQAGNASASA [HC1805]: the “furin cleavage Z-score” value (7.5 min) is -0.946 (inactive), the “furin cleavage Z-score” value (15 min) is -0.224 (inactive) and the “furin cleavage Z-score” value (30 min) is -0.925 (inactive).
Taken in the same sequence, the figures for CALKRMQKRSAGNASASA [FS-610] were 12.7 (active), 13.3 (active) and 10.5 (active).
Taken in the same sequence, the figures for CAEALRQKRAAGNASASA [FS-227] were 6.68 (active), 7.12 (active) and 5.04 (active).
Turning to CAEAMTRYSAAGNASASA [HC1541], the “furin cleavage Z-score” value (7.5 min) is -0.217 (inactive), the “furin cleavage Z-score” value (15 min) was 0.448 (inactive) and the “furin cleavage Z-score” value (30 min) is -0.963 (inactive).
Taken in the same sequence, the figures for CAHLVRQKRAAGNASASA [FS-1008] were 10.3 (active), 10.1 (active) and 7.65 (active).
On the same counts, the results for CATTPCSGPWAGNASASA [HC1919] are -0.176 (inactive), 1.46 and 0.343 (inactive).
On to CAFVLNNTRPAGNASASA [HC429], for which the “furin cleavage Z-score” value is -0.02 (inactive) (7.5 min), 0.46 (inactive) (15 min) and -0.424 (inactive) (30 min).
Take CARARRSMDEAGNASASA [FS-2203]: the “furin cleavage Z-score” value by setting is: (7.5 min) 10.2 (active); (15 min) 11.1 (active); (30 min) 8.05 (active).
Taken in the same sequence, the figures for CARARRRTPTAGNASASA [FS-1995] were 0.355 (inactive), 2.75 and 0.804 (inactive).
On the same counts, the results for CARRLREAVQAGNASASA [FS-2071] are 0.989 (inactive), -0.0587 (inactive) and 2.28.
On the same counts, the results for CARRLRARREAGNASASA [FS-291] are 9.55 (active), 8.95 (active) and 6.29 (active).
CARARRRSAEAGNASASA [FS-2889]: the “furin cleavage Z-score” value reads like this: (7.5 min) 2.93; (15 min) 2.98; (30 min) 4.07 (active).
Taken in the same sequence, the figures for CARARKLADEAGNASASA [FS-2887] were 0.23 (inactive), -0.74 (inactive) and -2.19 (inactive).
On to CARARRLRREAGNASASA [FS-288], for which the “furin cleavage Z-score” value runs as follows: (7.5 min) 12.9 (active); (15 min) 12.3 (active); (30 min) 9.18 (active).
On to CAVTKYIMTCAGNASASA [HC981], for which the “furin cleavage Z-score” value by setting is: (7.5 min) -0.549 (inactive); (15 min) -0.794 (inactive); (30 min) 0.2 (inactive).
Taken in the same sequence, the figures for CAEVPCHHPSAGNASASA [HC2375] were 0.748 (inactive), 1.23 and 0.223 (inactive).
As to CAAPNYTFALAGNASASA [HC1198], the “furin cleavage Z-score” value (7.5 min) was -1.92 (inactive), the “furin cleavage Z-score” value (15 min) was -0.299 (inactive) and the “furin cleavage Z-score” value (30 min) was -0.368 (inactive).
On the same counts, the results for CAGDPPQPEYAGNASASA [HC1546] are -0.406 (inactive), -0.628 (inactive) and 0.347 (inactive).
As to CARVRRAGQGAGNASASA [FS-2106], the “furin cleavage Z-score” value reads like this: (7.5 min) 3.76 (active); (15 min) 5.43 (active); (30 min) 4.94 (active).
Taken in the same sequence, the figures for CARVRRLFCRAGNASASA [FS-2245] were 0.941 (inactive), 1.51 and 0.361 (inactive).
With CARVRKDGGGAGNASASA [FS-2842], the “furin cleavage Z-score” value is -0.741 (inactive) (7.5 min), 1.03 (15 min) and -1.03 (inactive) (30 min).
Take CARCWVAMTPAGNASASA [HC279]: the “furin cleavage Z-score” value (7.5 min) was -1.59 (inactive), the “furin cleavage Z-score” value (15 min) worked out at 1.01 and the “furin cleavage Z-score” value (30 min) is -0.0231 (inactive).
With CARVRRAIPRAGNASASA [FS-3123], the “furin cleavage Z-score” value is, setting by setting: (7.5 min) 5.13 (active); (15 min) 4.64 (active); (30 min) 6.32 (active).
On the same counts, the results for CARVRRAATPAGNASASA [FS-2621] are 11.8 (active), 12.6 (active) and 10.3 (active).
Taken in the same sequence, the figures for CASVSHARPRAGNASASA [HC1652] were 0.173 (inactive), -1.3 (inactive) and -0.282 (inactive).
As for CARVRRQIHAAGNASASA [FS-2319], the “furin cleavage Z-score” value is, setting by setting: (7.5 min) 8.32 (active); (15 min) 8.68 (active); (30 min) 7.57 (active).
